Experimental data: PubChem BioAssay AID1345082 (National Center for Advancing Translational Sciences (NCATS), 2018)
Screen size: about 94,000 compounds; about 4,000 (4.3%) were called active. Where a call stands in place of a potency, no number is given. Inconclusive results (about 29%) are left out. Calls come from the whole dose curve; as a rule, active = well fitted inhibition curve with a large enough effect; inconclusive = small, poorly fitted or top-dose-only effect; inactive = no such curve, though single readings can be large or run the other way. The sample as a whole holds a higher share of actives than the screen did.

Assay: Cytotoxic Profiling in NIH 3T3 Cell Line of Diverse Libraries Using Quantitative High-Throughput Screening; note: nearly all actives have a fitted effect of over 55% in size
Settings: NIH 3T3 viability, CellTiter-Glo ATP luminescence, 48-72 h; series mostly up to 96.7 µM
Description: Cell-based phenotypic screening is a commonly used approach to discover biological pathways, novel drug targets, chemical probes and high-quality hit-to-lead molecules. Many hits identified from high-throughput screening campaign are ruled out through a series of follow-up potency, selectivity/specificity, and cytotoxicity assays. Prioritization of molecules with little or no cytotoxicity for a more in-depth downstream evaluation influence the future direction of projects, so cytotoxicity profiling of the screening libraries at early stage is essential for increasing the likelihood of candidate success. In this study, we analyzed results from a cell-based cytotoxicity screening campaign, comprising nearly 10,000 compounds in NCATS annotated libraries, and over 100,000 compounds in a diversity library, evaluated in four normal cell lines (HEK 293, NIH 3T3, CRL-7250 and HaCat) and a cancer cell line (KB 3-1, a HeLa subline) with overall screening outcomes, hit rates, pan-activity and selectivity. For the annotated library, we also examined the primary targets and mechanistic pathways regularly associated with cell death. To our knowledge, this is the first study to use high-throughput screening to profile large libraries for cytotoxicity assessment in both normal and cancer cell lines. In summary, the results generated here constitutes a valuable resource for the scientific community and provides insight on identifying cytotoxic compounds with particular mechanisms of action, and prioritizing compounds with suitable cytotoxicity profile for further evaluation.
NIH 3T3 cells were seeded into white 1536-well plates using a Multidrop Combi peristaltic dispenser (ThermoFisher, Waltham, MA) at a density of 400 cells/well in 5 uL of medium respectively. A pintool (Kalypsys) was used to transfer 23 nL of compound solution to the 1536-well assay plates. After 48 or 72 hr incubation at 37 degree Celsius, 5% CO2 and 95% humidity, 2.5 uL of CellTiter-Glo (Promega) was dispensed into each well using a dispenser (Aspect Automation, St. Paul, MN) with solenoid valves (Lee Valves, Westbrook CT). Plates were left at room temperature for 10 min before imaging the ATP-coupled luminescence using a ViewLux microplate imager (PerkinElmer, Waltham, MA).
Potency is the fitted concentration of half-maximal effect.

Row | Compound | Potency
1 | CC(=O)N1C[C@@H]2CCCN3CCC[C@@H]([C@H]23)[C@H]1CCCC(=O)NCc1cc(F)cc(F)c1 | inactive
2 | CC(=O)N1CCC(N[C@H]2C[C@@H](Cc3cc(CN(C)c4ccccc4)on3)C2(C)C)CC1 | 89.1 µM (active)
3 | CNC(=O)c1cccc(-c2cnc3[nH]cc(CC(=O)NCc4cccc(F)c4)c3c2)c1 | 89.1 µM (active)
4 | C[S+](=O)([O-])c1cccc(-c2ncc3c(n2)OCCN(Cc2ccc(F)cc2F)C3=O)c1 | 28.2 µM (active)
5 | COc1ccc(NC(=O)[C@@H]2C[C@@H](c3ccc(F)cc3)N(CCOc3ccccc3)C2)cn1 | 44.7 µM (active)
6 | CC(C)NC(=O)NC[C@H]1O[C@@H]2C[C@@H](CC(=O)NCc3nccn3C)O[C@@H]2[C@@H]1O | inactive
7 | CCOc1ccc(NC(=O)C2CN(S(C)(=O)=O)CC23CCCCC3)cc1 (configuration not stated) | inactive
8 | CC(C)c1ccc(C(=O)N2C[C@@H]3CCCN4CCC[C@@H]([C@H]34)[C@H]2CCCC(=O)N2CCOCC2)cc1 | inactive
9 | COc1ccc(CC(=O)NC2CCN(Cc3ccc(-c4ccccc4OC)cc3)C2)cc1 (configuration not stated) | 31.6 µM (active)
10 | CCNc1cc(N2CCC(CCC(=O)Nc3ccc(C)cc3C)CC2)ncn1 | inactive
11 | COc1ccc(OC2CCN(C(C)=O)CC2)c(C(=O)N(C)Cc2ccc3nccnc3c2)c1 | inactive
12 | COc1cccc([S+](=O)([O-])N2CCC3(C2)N=C(c2ccncc2)C(=O)N3)c1 (configuration not stated) | inactive
13 | O=C(NCCc1ccccn1)c1ccc2c(c1)OCCN(c1ccccc1)C2 | inactive
14 | CN1C(=O)CC[C@]2(C(=O)NCc3ccc4c(c3)OCO4)CCCC[C@@H]12 | inactive
15 | COc1ncccc1CNC[C@H]1COCc2nc3cc(C(F)(F)F)ccc3n21 | inactive
16 | COc1ccccc1-n1c(=O)c(C(=O)N2CCN([S+](C)(=O)[O-])CC2)nc2cccnc21 | inactive

Row | Compound | Potency
17 | Cc1ccc(C(=O)N2CCC(c3n[nH]c(=O)n3Cc3ccc(F)cc3)CC2)cc1 | inactive
18 | O=C(CCn1ccc(=O)[nH]c1=O)N1CCn2nc(Cc3ccccc3)cc2C1 | inactive
19 | CC(C)CNC(=O)C1COC2(CCC(C)CC2)N1C(=O)c1cccc(F)c1 (configuration not stated) | inactive
20 | O=C(Cn1nc(-c2ccco2)ccc1=O)NC1CCCc2c1[nH]c1c(Cl)cccc21 (configuration not stated) | inactive
21 | O=C(c1ccccc1Cl)N1CCC(c2nc(-c3cccnn3)no2)CC1 | inactive
22 | Cc1nc(C)c(C(=O)N2CCC(Oc3ccccc3-c3nc(-c4ccccc4)no3)C2)s1 (configuration not stated) | 39.8 µM (active)
23 | COC1CCOC2(CCN(C(=O)NCc3ccc(C)cc3)CC2)C1 (configuration not stated) | inactive
24 | CC(C)c1ccccc1NC(=O)Cn1cccc1-c1nc(-c2ccccc2)no1 | inactive
25 | Cc1cccc(-c2cc(C3CCN(S(=O)(=O)c4ccc(C#N)cc4)CC3)[nH]n2)c1 | 14.1 µM (active)
26 | O=C(C1CCN(Cc2ccccc2-c2ccccc2F)CC1)N1CCC(c2ccccc2)CC1 | 31.6 µM (active)
27 | OC1(CN2CCC(CCn3cccn3)CC2)CNCCOC1 (configuration not stated) | inactive
28 | O=C(c1cccnc1)N1CCN(c2cc(-c3ccccc3)[nH]n2)CC1 | inactive
29 | CN(Cc1nccn1C)C(=O)c1cc(CN2CCC(Cc3ccccc3)CC2)on1 | inactive
30 | COCCN1CCOC2(CCN(Cc3ccc(F)cc3F)CC2)C1=O | inactive
31 | CNC(=O)[C@H]1C[C@H](Oc2ccccc2)CN1C(=O)c1cc(-c2ccccc2)n[nH]1 | inactive
32 | C[C@@H]1CN(C(=O)CNS(=O)(=O)c2cccs2)C[C@@]1(O)C1CC1 | inactive
